Several values for one entry are separate records, joined by “and”; a condition that tells them apart may be missing. Identical values can stand only once. More than one record can exist for a structure, and the calls need not agree. Activity calls are given as the source filed them.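 Rule for the calls, unless noted: active = thallium flux through the channel raised or lowered by more than 3 SD from vehicle-only wells, actives on both sides; inactive = the rest.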
What was measured:
[1] = Wnt pathway potentiators raising nuclear beta-catenin – imaging, WNT3A-conditioned medium, mouse C2C12, NPC library, primary screen (AID 1117326; in the data active = nuclear beta-catenin stimulation mostly above about 4.2%, no sharp cut-off; inactive = mostly below about 10%); details: stronger effect = higher value
[2] = stimulators of insulin release from INS-1E, primary screen, cell-based, 5 mM glucose, NPC library (AID 1117329;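 active = compound raises insulin release from rat beta cells at 5 mM glucose, no numeric limit stated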); details: rat INS-1E insulin secretion, at 10 µM, stronger effect = higher value
[3] = growth inhibition of GSK3B-pretreated HCT116 cells – cell-based, CellTiter-Glo, 0.2 to 20 µM (AID 1117336;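 active = compounds lowering colon cancer cell viability after pretreatment blocking the GSK3B kinase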); details: HCT116 viability after GSK3B inhibitor, at 20 µM, stronger effect = higher value
[4] = inhibition of endothelial tube formation, primary screen, imaging, VEGF stimulated, CD31 staining, tube area, NPC library (AID 1117340;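 active = compound that reduces growth-factor-driven endothelial tube area in a mixed cell culture, no cutoff stated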); details: VEGF-stimulated ADSC/ECFC co-culture, at 10 µM, stronger effect = higher value
[5] = GLP1 release stimulators, primary, NCI-H716, NPC library (AID 1117341;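 active = compound raises GLP1 secretion from the human gut endocrine cells, with no numeric limit stated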); details: NCI-H716 cells, at 10 µM, stronger effect = higher value
[6] = HCT116 colon cancer cell growth inhibition, primary screen, CellTiter-Glo luminescence, NPC library (AID 1117342;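 active = compounds that lower survival of HCT116 colon cancer cells in the luminescence readout, no numeric limit stated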); details: at 20 µM (top of the series)
[7] = reduced SW480 viability measured with CellTiter-Glo, NPC library, primary (AID 1117343;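 active = compounds that lower viability of the colon cancer cells in the luminescence readout, with no numeric limit stated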); details: CellTiter-Glo luminescence; at 20 µM (top of the series)
[8] = NPC library primary testing for decreased DLD-1 cell viability via CellTiter-Glo (AID 1117346;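 active = compounds that lower survival of DLD-1 colon cancer cells in the luminescence readout, no cutoff given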); details: DLD-1 viability, CellTiter-Glo luminescence; at 20 µM (top of the series)
[9] = target: 6-phosphogluconate dehydrogenase, decarboxylating (Homo sapiens) (UniProt P52209); assay: inhibition of human phosphogluconate dehydrogenase – biochemical, recombinant enzyme, NADPH absorbance, primary screen (AID 1159550;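 active = at least 20% inhibition of 6-phosphogluconate dehydrogenase activity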); details: recombinant 6PGD, NADPH absorbance 341 nm; at 10 µM; stronger effect = higher value
Sequence of 6-phosphogluconate dehydrogenase, decarboxylating (Homo sapiens) (P52209 whole entry, looked up): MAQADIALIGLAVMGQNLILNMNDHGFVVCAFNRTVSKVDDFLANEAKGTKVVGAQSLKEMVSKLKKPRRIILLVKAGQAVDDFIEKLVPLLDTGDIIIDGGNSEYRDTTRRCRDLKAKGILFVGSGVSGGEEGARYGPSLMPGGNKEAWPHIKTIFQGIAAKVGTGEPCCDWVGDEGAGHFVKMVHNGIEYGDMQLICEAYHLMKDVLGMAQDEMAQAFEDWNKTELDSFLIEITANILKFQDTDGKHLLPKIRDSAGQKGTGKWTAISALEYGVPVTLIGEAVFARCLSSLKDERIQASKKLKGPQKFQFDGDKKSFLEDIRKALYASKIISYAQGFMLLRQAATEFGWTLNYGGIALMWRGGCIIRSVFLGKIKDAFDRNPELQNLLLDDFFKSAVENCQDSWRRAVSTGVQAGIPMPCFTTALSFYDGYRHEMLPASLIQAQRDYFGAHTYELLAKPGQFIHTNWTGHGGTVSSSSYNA

[10] = viability loss with induced miR-34 in A549 – imaging, A549 dox-inducible miR-34, nuclei and caspase counts, primary screen (AID 1347080;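 active = compounds whose cell count with miR-34 switched on is under 0.7 times the count with it off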); details: A549 miR-34 inducible, Hoechst nuclei count, 48 h
[11] = MELAS cybrid and Rieske KO viability enhancers – cell-based, MELAS cybrids, Rieske KO mouse fibroblasts, CellTiter-Glo, primary screen (AID 1508586;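 active = mean z-score across replicates of 1.96 or higher in either the MELAS or the Rieske mutant cell line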;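 note: z relative to plate mean and SD of compound and empty wells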); details: low glucose
[12] = target: Mitogen-activated protein kinase 7 (Homo sapiens) (UniProt Q13164); assay: Gal4-ERK5 driven luciferase induction – cell-based, HTS, primary screen (AID 1508626;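 active = luciferase signal above three times the same-plate solvent-only control wells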;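 note: luciferase driven by Gal4-ERK5 fusion binding five Gal4 sites before minimal TATA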); details: HeLa Gal4-ERK5 transactivation, 18 h, at 5 µM, stronger effect = higher value
Sequence of Mitogen-activated protein kinase 7 (Homo sapiens) (Q13164 whole entry, looked up, the tested form may be a part): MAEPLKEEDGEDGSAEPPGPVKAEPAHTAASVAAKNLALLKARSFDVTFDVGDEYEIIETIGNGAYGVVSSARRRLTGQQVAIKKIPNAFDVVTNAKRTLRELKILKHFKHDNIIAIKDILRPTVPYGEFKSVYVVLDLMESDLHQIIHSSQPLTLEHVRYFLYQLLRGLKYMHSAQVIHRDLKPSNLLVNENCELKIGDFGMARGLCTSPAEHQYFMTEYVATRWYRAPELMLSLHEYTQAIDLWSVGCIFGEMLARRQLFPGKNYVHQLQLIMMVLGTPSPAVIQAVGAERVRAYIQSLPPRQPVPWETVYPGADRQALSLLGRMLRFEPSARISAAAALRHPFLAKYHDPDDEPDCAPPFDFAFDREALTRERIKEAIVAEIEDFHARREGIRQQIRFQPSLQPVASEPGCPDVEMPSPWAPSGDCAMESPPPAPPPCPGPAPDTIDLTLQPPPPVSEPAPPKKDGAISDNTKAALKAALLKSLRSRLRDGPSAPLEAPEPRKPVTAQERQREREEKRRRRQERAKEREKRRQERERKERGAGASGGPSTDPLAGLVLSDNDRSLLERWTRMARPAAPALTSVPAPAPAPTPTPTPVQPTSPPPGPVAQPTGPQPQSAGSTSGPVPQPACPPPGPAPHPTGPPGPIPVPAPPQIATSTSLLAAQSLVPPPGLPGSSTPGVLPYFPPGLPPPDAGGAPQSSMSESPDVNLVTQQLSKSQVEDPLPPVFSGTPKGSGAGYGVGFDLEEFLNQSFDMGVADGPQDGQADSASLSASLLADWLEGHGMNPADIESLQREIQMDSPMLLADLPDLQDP

F380Y = assay: BK channel mutant inhibitors and activators – cell-based, U2OS BacMam, thallium flux, beta subunits, selectivity assay, profiling panel (AID 1259406); details: U2OS BacMam BK variants, at 30 µM;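 note: initial slope of Thallos dye fluorescence rise after thallium is added; log ratio against the mean of 0.3% DMSO vehicle wells on the same plate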
F380Y/beta2Delta = assay: as above; details: U2OS BacMam BK variants, at 30 µM
[13] = target: Calcium-activated potassium channel subunit alpha-1 (Homo sapiens) + Leucine-rich repeat-containing protein 26 (Homo sapiens) (UniProt Q12791+Q2I0M4); assay: as above; details: U2OS BacMam BK variants, F380Y/Slo1WT/gamma1, at 30 µM
Sequence of Calcium-activated potassium channel subunit alpha-1 (Homo sapiens) + Leucine-rich repeat-containing protein 26 (Homo sapiens) (Q2I0M4 whole entry, looked up, one chain of several): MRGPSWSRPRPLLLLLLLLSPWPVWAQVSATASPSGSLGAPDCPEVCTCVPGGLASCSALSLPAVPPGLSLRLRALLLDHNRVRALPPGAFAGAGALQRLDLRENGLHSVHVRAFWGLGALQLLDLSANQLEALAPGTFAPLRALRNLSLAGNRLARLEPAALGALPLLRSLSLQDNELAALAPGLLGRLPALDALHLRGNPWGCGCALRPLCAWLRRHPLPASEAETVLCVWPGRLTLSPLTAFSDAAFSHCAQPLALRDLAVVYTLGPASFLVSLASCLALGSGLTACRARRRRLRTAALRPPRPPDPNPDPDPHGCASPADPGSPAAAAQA

R275C = assay: as above; details: U2OS BacMam BK variants, at 30 µM
R275C/beta1 = assay: as above; details: U2OS BacMam BK variants, at 30 µM
R275C/beta2Delta = assay: as above; details: U2OS BacMam BK variants, at 30 µM
[14] = target: NAD(+) hydrolase SARM1 (Homo sapiens) (UniProt Q6SZW1); assay: blocking NAD cleavage by SARM1 SAM-TIR – cell lysate, NAD-Glo luminescence (AID 1508614;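 active = compound whose remaining NAD level is above about 45 nM, limit read from the data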;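 note: higher remaining NAD means stronger inhibition of SARM1 NADase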); details: SAM-TIR HEK293T lysate NADase, at 1 µM, stronger effect = higher value
Sequence of NAD(+) hydrolase SARM1 (Homo sapiens) (Q6SZW1 whole entry, looked up): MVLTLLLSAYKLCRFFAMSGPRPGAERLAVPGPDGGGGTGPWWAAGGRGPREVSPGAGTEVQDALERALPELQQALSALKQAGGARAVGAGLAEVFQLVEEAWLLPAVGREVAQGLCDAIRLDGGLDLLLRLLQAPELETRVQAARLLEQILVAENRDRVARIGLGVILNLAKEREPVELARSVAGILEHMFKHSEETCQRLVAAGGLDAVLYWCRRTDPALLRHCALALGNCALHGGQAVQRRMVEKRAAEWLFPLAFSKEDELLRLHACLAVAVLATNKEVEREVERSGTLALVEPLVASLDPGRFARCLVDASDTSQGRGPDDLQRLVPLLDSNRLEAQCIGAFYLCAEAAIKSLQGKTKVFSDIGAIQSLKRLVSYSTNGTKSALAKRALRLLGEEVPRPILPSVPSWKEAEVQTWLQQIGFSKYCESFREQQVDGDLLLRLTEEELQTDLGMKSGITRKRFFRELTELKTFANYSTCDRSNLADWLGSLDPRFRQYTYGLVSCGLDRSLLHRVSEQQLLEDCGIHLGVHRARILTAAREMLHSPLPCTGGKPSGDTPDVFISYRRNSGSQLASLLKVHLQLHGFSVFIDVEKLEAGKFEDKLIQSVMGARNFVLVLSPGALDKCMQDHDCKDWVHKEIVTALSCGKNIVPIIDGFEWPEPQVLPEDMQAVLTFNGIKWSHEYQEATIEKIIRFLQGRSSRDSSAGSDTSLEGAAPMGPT

[15] = EMT-state selective cytotoxicity in co-culture – imaging, PC-3E GFP, TEM4-18 mCherry, primary screen (AID 1345086;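 active = compounds killing one labelled cell type while sparing the other, by normalised counts and ratio limits, not self-fluorescent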;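 note: cells exposed to compound for 72 h before imaging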;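 for red/green cell ratio (normalised): normalised mesenchymal count divided by normalised epithelial count so high means epithelial killing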); details: PC-3E GFP / TEM4-18 mCherry co-culture, imaging cell counts, at 1 µM
[16] = stronger effect = lower value, cell number ratio, induced over uninduced
[17] = measured here: relative caspase fold change +Dox/-Dox
[18] = measured here: total cells with miR-34 induction, stronger effect = lower value
[19] = measured here: total cells without miR-34 induction
[20] = MELAS cybrid survival, CellTiter-Glo 48 h, stronger effect = higher value
[21] = Rieske KO mouse fibroblast survival, CellTiter-Glo 72 h

Cc1onc(-c2ccccc2)c1-c1ccc(S(N)(=O)=O)cc1
8880 and 8040: cell count [10, 18]
1.68 and 0.72: fold change [10, 17]
inactive: nuclear beta-catenin stimulation ([1]; at 10 µM) 1.5% | insulin secretion stimulation [2] -0.9% | viability decrease [3] -37.3% | tube area decrease [4] 32.7% | GLP1 secretion stimulation [5] 4.8% | inhibition of viability [6] 33.5% | viability decrease (inhibition) [8] 32.5% | inhibition [9] -1.63% | fold change [10, 16] 0.904 and 0.903 | z-score [11, 20] -0.154 and 0.659 | luciferase signal [12] 64 AU | log fold change Tl+ flux (F380Y) 0.0649 | log fold change Tl+ flux (F380Y/beta2Delta) 0.0548 | log fold change Tl+ flux [13] 0.00659 | log fold change Tl+ flux (R275C) 0.0179 | log fold change Tl+ flux (R275C/beta1) 0.0767 | log fold change Tl+ flux (R275C/beta2Delta) 0.0842
active: viability decrease (inhibition) [7] 54%
1.6%: nuclear beta-catenin stimulation ([1]; stimulation, at 2 µM)
-0.131 and 0.628: z-score [11, 21]
9820 and 8900: cell count [10, 19]

C[C@]12CCC(=O)C=C1CC[C@@H]1[C@@H]2[C@@H](O)C[C@@]2(C)[C@H]1CC[C@]2(O)C(=O)CO
0.1%: nuclear beta-catenin stimulation ([1]; stimulation, at 2 µM)
-0.00651 and 1.17: z-score [11, 21]
inactive: nuclear beta-catenin stimulation ([1]; at 10 µM) -0.3% | insulin secretion stimulation [2] 1.1% | viability decrease [3] -18.7% | tube area decrease [4] 9.1% | GLP1 secretion stimulation [5] 1.8% | inhibition of viability [6] -13.9% | viability decrease (inhibition) [7] 14.7% | viability decrease (inhibition) [8] -6.7% | inhibition [9] -14.6% | z-score [11, 20] -0.02 and 0.332 | remaining NAD [14] 10 nM | luciferase signal [12] 124 AU | log fold change Tl+ flux (F380Y) 0.0399 | log fold change Tl+ flux (F380Y/beta2Delta) 0.0274 | log fold change Tl+ flux [13] -0.00874 | log fold change Tl+ flux (R275C) -0.0265 | log fold change Tl+ flux (R275C/beta1) -0.0128 | log fold change Tl+ flux (R275C/beta2Delta) 0.0134

C[C@H](CCC(=O)O)[C@H]1CC[C@H]2[C@@H]3C(=O)C[C@@H]4CC(=O)CC[C@]4(C)[C@H]3CC(=O)[C@]12C
0%: nuclear beta-catenin stimulation ([1]; stimulation, at 2 µM)
10200: cell count [10, 19]
0.185: z-score [11, 21]
inactive: nuclear beta-catenin stimulation ([1]; at 10 µM) -0.3% | insulin secretion stimulation [2] 1.3% | viability decrease [3] -1% | tube area decrease [4] 15.1% | GLP1 secretion stimulation [5] 0.2% | inhibition of viability [6] -5.2% | viability decrease (inhibition) [7] 5.6% | viability decrease (inhibition) [8] -16% | inhibition [9] -0.558% and -4.79% | fold change [10, 16] 0.903 | z-score [11, 20] 1.02 | remaining NAD [14] 10 nM | luciferase signal [12] 100 AU and 64 AU | log fold change Tl+ flux (F380Y) -0.0147 | log fold change Tl+ flux (F380Y/beta2Delta) 0.00244 | log fold change Tl+ flux [13] -0.0617 | log fold change Tl+ flux (R275C) -0.000869 | log fold change Tl+ flux (R275C/beta1) -0.0193 | log fold change Tl+ flux (R275C/beta2Delta) -0.00319
1.51: fold change [10, 17]
9210: cell count [10, 18]

OCCN1C[C@H](O)[C@@H](O)[C@H](O)[C@H]1CO
inactive: nuclear beta-catenin stimulation ([1]; at 10 µM) -2.3% | insulin secretion stimulation [2] 5.4% | viability decrease [3] -1.6% | tube area decrease [4] 0.1% | GLP1 secretion stimulation [5] -1.4% | inhibition of viability [6] 0.6% | viability decrease (inhibition) [7] -1.7% | viability decrease (inhibition) [8] 0.1% | inhibition [9] 6.33% | z-score [11, 20] 0.074 | remaining NAD [14] 10 nM | luciferase signal [12] 80 AU | log fold change Tl+ flux (F380Y) -0.0502 | log fold change Tl+ flux (F380Y/beta2Delta) -0.0041 | log fold change Tl+ flux [13] -0.0394 | log fold change Tl+ flux (R275C) -0.0048 | log fold change Tl+ flux (R275C/beta1) -0.0736 | log fold change Tl+ flux (R275C/beta2Delta) -0.00824
-1%: nuclear beta-catenin stimulation ([1]; stimulation, at 2 µM)
0.78: z-score [11, 21]

CC[C@H](C)C(=O)O[C@H]1C[C@H](O)C=C2C=C[C@H](C)[C@H](CC[C@@H](O)C[C@@H](O)CC(=O)O)[C@H]21
inactive: nuclear beta-catenin stimulation ([1]; at 10 µM) -0.7% | insulin secretion stimulation [2] 0.2% | viability decrease [3] -15.6% | tube area decrease [4] 22% | GLP1 secretion stimulation [5] -3.6% | inhibition of viability [6] 12.4% | viability decrease (inhibition) [7] 2.3% | viability decrease (inhibition) [8] 5.1% | inhibition [9] -4.46% | fold change [10, 16] 0.972 | z-score [11, 20] -0.583 | remaining NAD [14] 10 nM | luciferase signal [12] 36 AU | log fold change Tl+ flux (F380Y) -0.00852 | log fold change Tl+ flux (F380Y/beta2Delta) -0.0757 | log fold change Tl+ flux [13] 0.00396 | log fold change Tl+ flux (R275C) -0.0381 | log fold change Tl+ flux (R275C/beta1) -0.014 | log fold change Tl+ flux (R275C/beta2Delta) 0.0137
-1.06: z-score [11, 21]
9270: cell count [10, 19]
0.983: fold change [10, 17]
9020: cell count [10, 18]
-0.3%: nuclear beta-catenin stimulation ([1]; stimulation, at 2 µM)

CCCSc1ccc2nc(NC(=O)OC)[nH]c2c1
2.78 (active) and -2.05 (inactive): z-score [11, 20]
inactive: insulin secretion stimulation [2] -1% | GLP1 secretion stimulation [5] 0.9% | inhibition [9] -6.38% | red/green cell ratio (normalised) ([15]; actives lie on both sides, counts scaled to control wells, 1 = unselective) 0.93 | remaining NAD [14] 10 nM | log fold change Tl+ flux (F380Y) -0.0721 | log fold change Tl+ flux (F380Y/beta2Delta) 0.0117 | log fold change Tl+ flux [13] -0.0345 | log fold change Tl+ flux (R275C) 0.0372 | log fold change Tl+ flux (R275C/beta1) 0.0301 | log fold change Tl+ flux (R275C/beta2Delta) 0.0234
active: nuclear beta-catenin stimulation ([1]; at 10 µM) 49% | viability decrease [3] 87.3% | tube area decrease [4] 102% | inhibition of viability [6] 76% | viability decrease (inhibition) [7] 86.6% | viability decrease (inhibition) [8] 56.7% | luciferase signal [12] 368 AU
24.2%: nuclear beta-catenin stimulation ([1]; stimulation, at 2 µM)
0.26: normalised cell number ([15]; measured here: epithelial PC-3E GFP cell survival)
0.0317 and -0.672 and 1.64: z-score [11, 21]
0.24: normalised cell number ([15]; measured here: mesenchymal TEM4-18 mCherry cell survival)

O[C@@H](c1cc(C(F)(F)F)nc2c(C(F)(F)F)cccc12)[C@H]1CCCCN1
3.3%: nuclear beta-catenin stimulation ([1]; stimulation, at 2 µM)
950: cell count [10, 18]
597: cell count [10, 19]
inactive: insulin secretion stimulation [2] 6.3% | GLP1 secretion stimulation [5] -1.8% | inhibition [9] 5.27% | fold change [10, 16] 1.59 | remaining NAD [14] 10 nM | luciferase signal [12] 64 AU
active: nuclear beta-catenin stimulation ([1]; at 10 µM) 45% | viability decrease [3] 99.1% | tube area decrease [4] 108% | inhibition of viability [6] 99% | viability decrease (inhibition) [7] 102% | viability decrease (inhibition) [8] 101% | log fold change Tl+ flux (F380Y) 0.333 | log fold change Tl+ flux (F380Y/beta2Delta) 0.541 | log fold change Tl+ flux [13] 0.167 | log fold change Tl+ flux (R275C) 0.256 | log fold change Tl+ flux (R275C/beta1) 0.641 | log fold change Tl+ flux (R275C/beta2Delta) 0.366
0.276: fold change [10, 17]

— PubChem BioAssay
